# Results taken from article PMC4552634, “A New Set of Chemical Starting Points with Plasmodium falciparum Transmission-Blocking Potential for Antimalarial Drug Discovery” (PLoS ONE, 2015).
# About 3,200 (25%) of roughly 13,000 compounds showed an effect of 50% or more. The list shows a part of the results.
# Tested on: P. falciparum stage V gametocytes
# Design: BacTiter-Glo ATP luminescence viability of purified stage V gametocytes in 384-well plates, per cent inhibition versus DMSO
# Conditions: 48 h, 5 µM; inhibitor
row,Structure (SMILES),% Inhibition [%]
1,Cc1cc(OCCCN=C(N)c2ccc3ccccc3c2)c(C(C)C)cc1Cl [TCMDC-137527],57.09
2,COc1cc2nc(NCCCN3CCCCC3)nc(NCc3ccccc3)c2cc1OC [TCMDC-132012],112.9
3,Cc1[nH]c(C)c([N+](=O)[O-])c(=O)c1-c1ccc(Oc2ccccc2)cc1 [TCMDC-135779],22.46
4,O=C(/C=C/c1ccc(Cl)c(Cl)c1)NCCCCCN1CCCN(C(=S)Nc2ccc(Cl)cc2)CC1 [TCMDC-135893],2.458
5,Cc1ccccc1NC(=S)NC1CCN(CCCCCNC(=O)/C=C/c2ccc(Cl)c(Cl)c2)CC1 [TCMDC-135897],97.66
6,CC1CC(NCCCNc2cc(=O)c3ccccc3[nH]2)c2cc(Cl)c(Cl)c(Cl)c21 (stereo not drawn) [TCMDC-139479],22.71
7,Cc1[nH]c(C)c(Cc2ccc(Oc3ccc(OC(F)(F)F)cc3)cc2)c(=O)c1Br [TCMDC-134530],-23.78
8,CCOC(=O)c1ccc(NC(=O)Nc2cccc(-c3cccc(-c4nc5ccc(F)cc5[nH]4)c3)c2)cc1 [TCMDC-133268],-1.066
9,O=C1c2ccccc2CCC1CCN1CC=C(c2c[nH]c3ccccc23)CC1 (stereo not drawn) [TCMDC-140685],-66.61
10,O=C(C=Cc1ccc(Cl)c(Cl)c1)NCCCCCN1CCC(CCCNS(=O)(=O)c2ccc(F)cc2)CC1 [TCMDC-139589],110.7
11,Cc1[nH]c(C)c(-c2ccc(CCc3ccc(C(F)(F)F)cc3)nc2)c(=O)c1Cl [TCMDC-136051],71.49
12,CCCOc1ccccc1C(=O)Nc1nonc1-c1ccc(OCC)c(OCC)c1 [TCMDC-124767],53.72
13,Cc1ccc(C)c2c1[nH]c1ccc(C3=NCCN3)cc12 [TCMDC-137683],24.52
14,Fc1cc(Cl)ccc1Nc1ccnc2cc(-c3scnc3CNCCN3CCOCC3)ccc12 [TCMDC-138442],15.08
15,CCCCCCCN1CC[C@@H](CCCc2ccnc3ccc(OC)cc23)[C@@H](CNC)C1 [TCMDC-139875],105.4
16,CCN(CC)CCNc1nccc(N(C)c2ccc(NC(=O)Nc3cc(C(F)(F)F)ccc3F)cc2)n1 [TCMDC-141632],74.5
17,CC1(C)CCCN(c2ncc(-c3cccc(CNCc4ccccc4O)c3)cn2)C1 [TCMDC-133139],32.42
18,Cc1ccc2[nH]c3c(NCCCN4CCOCC4)ncnc3c2c1 [TCMDC-124068],-37.8
19,COc1ccc(C=CC(=O)Nc2ccc(N3CCCC3)cc2)cc1 [TCMDC-125750],-68.82
20,O=C(CN1C(=O)CC1S(=O)(=O)Cc1ccco1)NCCCCCCc1ccc(F)cc1 (stereo not drawn) [TCMDC-139032],21.56
21,CCc1cc2c(N)nc(N)nc2nc1-c1ccccc1 [TCMDC-131931],14.27
22,O=c1cc(NCCCNCc2cn(S(=O)(=O)c3ccccc3)c3ccccc23)[nH]c2ccccc12 [TCMDC-140361],89.9
23,COC(=O)c1ccc(CC(C)NCC(O)c2cccc(Br)c2)cc1 (stereo not drawn) [TCMDC-131437],10.23

row,Structure (SMILES),% Inhibition [%]
1,COc1cc(NCCCNC(=O)c2cc3c(Cl)cc(Cl)cc3[nH]2)nc2ccccc12 [TCMDC-140360],30.45
2,Cc1[nH]c(C)c(-c2ccc(OCc3cc(C(F)(F)F)cc(C(F)(F)F)c3)nc2)c(=O)c1Br [TCMDC-135815],65.31
3,CCOC(=O)c1cn(CC)c2cc(N3CCCCC3)c(F)cc2c1=O [TCMDC-124156],35.74
4,CO/C(=C\C=C\c1cc2cc(Cl)c(Cl)cc2[nH]1)C(=O)NCCCN1CCN(C2CCCCC2)CC1 [TCMDC-139296],-42.38
5,N=C(N)Nc1ccc(Cc2ccc(NC(=N)N)cc2)cc1 [TCMDC-137917],-14.93
6,CCCCc1cc(NC2CCN(C)CC2)nc(Nc2ccccc2)n1 [TCMDC-133994],6.593
7,CCOc1cc(C(=O)Nc2ccc3nc(N4CCCCC4)cc(C)c3c2)cc(OCC)c1OCC [TCMDC-125449],-1.386
8,COc1ccc(CCON2C(N)=NC(N)=NC2(C)C)cc1OC [TCMDC-131738],-1.929
9,N#Cc1cc([N+](=O)[O-])ccc1-n1nc(-c2cccc(Cl)c2)n(CC2CCCO2)c1=S (stereo not drawn) [TCMDC-134718],89.7
10,Fc1ccc(NC(=S)NCCc2ccccc2)cc1 [TCMDC-123847],-9.114
11,O=C(CNC1=NCCN1)Nc1ccc(NC(=O)Nc2ccc(NC(=O)CNC3=NCCN3)cc2)cc1 [TCMDC-137202],4.446
12,CN(C)C(=O)CC(=O)NCc1cccc(Cl)c1 [TCMDC-131747],5.736
13,CC(=O)c1nccc(C)c1N [TCMDC-139307],-14.24
14,COc1ccc(-c2nc(NC(=O)CS(=O)(=O)c3ccc(C)cc3)sc2C)cc1 [TCMDC-124318],31.51
15,Cc1cc(SC(C)(C)C)cc2c(Cl)c(C(N)=O)cnc12 [TCMDC-135415],114.9
16,CC1(C)N=C(N)N=C(N)N1OCCSCc1cc(Cl)sc1Cl [TCMDC-131620],30.29
17,COc1ccc(CN2CCCC(N3CC4(OC3=O)c3ccccc3-c3ccccc34)C2)c(O)c1 (stereo not drawn) [TCMDC-136068],22.8
18,CC(C)C[C@@H](CNC[C@H](CC(C)C)NC(=O)OC(C)(C)C)NC(=O)OC(C)(C)C [TCMDC-132080],-74.95
19,CN(C)CCNC(=O)[C@H](Cc1ccccc1)NC(=O)c1ccc(O)c(-c2ccc(Cl)c(Cl)c2)c1 [TCMDC-140864],22.21
20,COc1cccc(CN2CCC(C(=O)Nc3ccc(-c4nc5ccccc5[nH]4)cc3)CC2)c1 [TCMDC-124615],-54.81
21,O=C(O)C(F)(F)F.O=C1CCCN1CCCNCc1ccc(-c2cccc(-c3nc4ccccc4[nH]3)c2)cc1 [TCMDC-132549],-11.63
22,CCCN(CCC)CCCNc1ccc(C(=O)Nc2ccc(OCC)cc2)cc1[N+](=O)[O-] [TCMDC-125691],12.73
23,COc1cccc2cc(C(=O)N[C@@H](CC(C)C)C(=O)N[C@H](/C=N/NC(=O)OC(C)(C)C)CC(=O)OC(C)(C)C)oc12 [TCMDC-136085],28.48

row,Structure (SMILES),% Inhibition [%]
1,CC(C)N(C(=O)CSc1nc2cc(Cl)ccc2c(=O)n1Cc1ccccc1)C(C)C [TCMDC-123612],6.529
2,Cc1ccc(OCC2CCN(c3ncc(C(=O)NC4CC4)cc3Cl)CC2)cc1 [TCMDC-134055],11.28
3,CCCCOc1c(CCC)cc(Cc2cnc(N)nc2N)cc1CCC [TCMDC-137692],-41.23
4,CC1(C)N=C(N)N=C(N)N1OCCCNC(=O)c1ccc(C(=O)NCCCON2C(N)=NC(N)=NC2(C)C)cc1 [TCMDC-131677],3.216
5,N#Cc1c(N2CCCCCC2)nc(N)c2c(N)nc3c(c12)CC(=O)N3c1ccc(F)cc1 [TCMDC-123902],44.67
6,COc1ccc2nccc([C@@H](O)CN3CCC(NC(=O)c4ccc(CN5CCN(c6cccc(C)c6)CC5C)cc4)CC3)c2c1 (stereo partly drawn) [TCMDC-140999],-29.97
7,CNS(=O)(=O)c1ccc(NC(=O)c2cc(-c3cccnc3)nc3ccc(Br)cc23)cc1 [TCMDC-125216],-3.498
8,COc1ccc(NC(=O)/C=C/c2ccccc2Cl)cc1OCCN1CCC(N(C)C)CC1 [TCMDC-140755],36.26
9,N#Cc1ccc(NC(=NCCc2c[nH]c3ccccc23)Nc2ccc(-c3ccccc3)cc2)c(O)c1 [TCMDC-140211],-66.19
10,O=C(NC1CC1c1ccccc1)N(CCCn1ccnc1)Cc1csc(-c2ccc(CNCc3ccccc3)cc2)n1 (stereo not drawn) [TCMDC-141644],86.73
11,Cc1ccc(NC(=O)c2ccc(CN3CCCN(CCC(C)C)CC3)cc2)cc1F [TCMDC-136410],-21.57
12,CC(CNc1ccnc(Nc2ccc3[nH]c(=O)[nH]c3c2)n1)c1ccccc1 (stereo not drawn) [TCMDC-136806],-16.39
13,Nc1ccc2nc(C=Cc3ccc(Cl)cc3)[nH]c2c1 [TCMDC-123608],-19.77
14,O=C(NCCCCN1CCN(c2cccc3c2OCCO3)CC1)c1ccc(NC(=O)c2cc(Cl)cc(Cl)c2)cc1 [TCMDC-138222],-31.39
15,COc1ccc(C(=O)CCC(=O)N(Cc2ccc(-c3ccc(CNCc4cccnc4)cn3)cc2)C2CCN(Cc3ccccc3)CC2)cc1F [TCMDC-141504],91.04
16,Cc1ccc2[nH]c(-c3ccc(C(=O)NC4CCN(Cc5ccccc5)CC4)cc3)nc2c1C [TCMDC-140449],4.358
17,O=C(Cc1cccc2ccccc12)NC1CCN(c2ccnc3cc(Cl)ccc23)C1 (stereo not drawn) [TCMDC-133666],-21.93
18,CCN(CC)CCCC(C)Nc1cc(C)nc2cc(Cl)ccc12 (stereo not drawn) [TCMDC-124246],33.92
19,CCCCN1CCCN(Cc2cccc(NC(=O)c3ccc(-c4ccccc4)cc3)c2)CC1 [TCMDC-141844],-70.1
20,c1ccc(C(c2ccccc2)N2CCN(C(c3cccnc3)c3nnnn3C3CCCC3)CC2)cc1 (stereo not drawn) [TCMDC-123571],-4.144
21,O=C(Nc1cccc(C(F)(F)F)c1)c1cc([N+](=O)[O-])cc2cn[nH]c12 [TCMDC-125395],7.696
22,COc1ccccc1Nc1nc(C)cc(NCc2ccc(-n3ccnc3)cc2)n1 [TCMDC-133452],11.88
23,Cc1ccccc1CCNC(=O)c1ccc(N2CCN(c3ccncc3)CC2)nc1 [TCMDC-134588],6.86
